# In the library only some 2.6% were active in any assay of this set; here they are far more common.
# CF NFkB inh = blocks PAF-induced NF-kB reporter in cystic fibrosis cells. KKLEB NF-kB-GFP reporter, GFP fluorescence overnight. inhibition, % at 5 µM. 0.86% of 360,000 active;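 active means at least 50% inhibition at 5 µM, scaled per plate between neutral and stimulator controls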;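 further: PAF is a Pseudomonas aeruginosa culture filtrate used as stimulus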
# KKLEB cytotox = CF airway cell cytotoxicity counter-screen | KKLEB CF airway cells viability, ATPlite luminescence, overnight; active compounds read low; cells stimulated with P. aeruginosa culture filtrate | activity change (cytotoxicity), % at 5 µM | 0.36% of 360,000 active;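 active means corrected activity change at or below -50% at 5 µM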
# Shn3 3UTR inh = reduces Shn3 3'UTR luciferase signal in osteoblasts | 0.52% of 360,000 active | inhibition, % at 12.5 µM | Clone20 osteoblast Shn3 3'UTR firefly luciferase, 24 h;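 active means mean inhibition of at least 75% with every replicate also reaching 75%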
# Peg3 prom inh = inhibitors of Peg3 promoter | HeLa PEG-Prom luciferase reporter, luminescence, overnight | inhibition, % at 20 µM | 1.7% of 360,000 active;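 active means inhibition of at least 50% at 20 µM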
# HIF-2a block = blocks HIF-2a reporter activity | 0.72% of 360,000 active | 786-0 RCC cells HIF-2a reporter, luciferase luminescence, overnight | inhibition, % at 18.8 µM;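 active means inhibition of the luminescence signal of 40% or more relative to plate controls, in a single-dose primary screen at 18.75 µM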
# CF NFkB inh conf = CF NF-kB inhibition confirmation, single concentration; shares compounds with CF NFkB inh; KKLEB CF airway cells, PAF-induced NF-kB-GFP fluorescence, overnight; inhibition, % at 5 µM; 64% of 1,300 active; in the data active means inhibition above about 40%;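 further: stimulus PAF is a Pseudomonas aeruginosa filtrate and not platelet activating factor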
# Hits are given with their value; – = inactive; · = no result given.
SMILES,CF NFkB inh,KKLEB cytotox,Shn3 3UTR inh,Peg3 prom inh,HIF-2a block,CF NFkB inh conf
CC1(C)O[C@@H]2C[C@H]3[C@@H]4C[C@H](F)C5=CC(=O)CC[C@]5(C)[C@H]4[C@@H](O)C[C@]3(C)[C@]2(C(=O)CO)O1,74,–,–,–,–,–
O=C(Nc1ccc([N+](=O)[O-])cc1)Nc1ccc(Cl)cc1F,52,–,–,–,–,46
CC(=O)c1sc(NC(=O)CCS(=O)(=O)c2ccc(Cl)cc2)nc1C,56,–,–,–,–,40
CCN1CCN(c2ccc(S(=O)(=O)N3CCCCC3)cc2NC(=O)Cc2ccccc2)CC1,57,–,–,–,–,–
COc1cccc2sc(N3CCN(c4nc5ccccc5s4)CC3)nc12,56.5,–,–,–,–,–
COc1ccc(NC(=O)C(NC(=O)c2ccccc2)C(C)C)cc1 (stereo unspecified),–,–,–,–,–,·
CC(C)c1ccccc1NC(=O)COC(=O)c1c2c(nc3ccccc13)CCN(Cc1ccccc1)C2,75,–,–,57,–,73
Cc1c([N+](=O)[O-])c2ccc(O)cc2n1-c1ccccc1,68,–,·,–,–,78
Cc1nc2scc(C)n2c(=O)c1S(=O)(=O)NCc1ccc(F)cc1,–,–,–,–,–,·
Cn1c(=O)c2c(nc(Oc3ccc4ccccc4c3)n2C)n(C)c1=O,55.4,–,–,–,–,69.0
CN(Cc1ccco1)c1ncnc2ccc(-c3ccoc3)cc12,66.5,–,–,–,–,56.3
CCOCC(=O)NC1CCc2cc(OC(=O)COCC)c(OC)c(OC)c2-c2ccc(SC)c(=O)cc21 (stereo unspecified),52,–,–,–,–,83
O=C(Nc1ccccc1)c1cc2ccccc2c(=O)s1,62,–,–,–,–,68
COc1ccc(C(=O)NCCc2cnc[nH]2)cc1OC,–,–,–,–,–,·
CC1(C)CC(=O)C(C2C3=C(CC(C)(C)CC3=O)Oc3ccccc32)C(=O)C1 (stereo unspecified),–,–,–,–,–,·
COc1ccc(/C=C2\Sc3ccc(C(=O)NCCCN4CCCC4)cc3N(C)C2=O)cc1OC,–,–,–,–,–,·
C=CC[C@@H](CC(=O)N(CCO)Cc1ccccc1)C(=O)NC[C@H](OC(=O)[C@@H](CC=C)Cc1ccc(F)cc1)c1ccccc1,73.2,–,–,71.4,–,92.2
CCOC(=O)c1c(C)[nH]c(C(=O)N/N=C/c2ccc(Br)cc2)c1C,56.4,–,–,–,–,79.4
CC(=O)Nc1ccc(N=Nc2ccccc2)cc1,–,–,–,–,–,·
Cc1ccc(C2N(c3ccc(Cl)cc3)C(=O)N3CCCN23)cc1 (stereo unspecified),–,–,–,–,–,·
CCC(=NCCc1c(C)[nH]c2ccc(C)cc12)C1=C(O)CC(c2ccccc2)CC1=O (stereo unspecified),57.3,–,–,–,–,77.7
COC(=O)N1C(=O)[C@@](c2ccc(OC)cc2)(C(C)C)N1C(=O)OC,69.1,–,–,–,–,57.3
O=C(c1cc([N+](=O)[O-])ccc1N1CCOCC1)N1CCN(c2ccccc2)CC1,53,–,–,–,–,59
COc1cc(/C=N/NC(=O)c2cccc([N+](=O)[O-])c2)ccc1OCc1ccccc1,–,–,–,–,–,·
CN(C)C=Nc1c(C(=O)c2ccccc2)sc2nccc(N(C)C)c12,53,–,–,–,–,57
SMILES,CF NFkB inh,KKLEB cytotox,Shn3 3UTR inh,Peg3 prom inh,HIF-2a block,CF NFkB inh conf
NS(=O)(=O)c1ccc(CCNc2nn3c(-c4cccc(OC(F)(F)F)c4)cnc3s2)cc1,53,–,–,102,–,70
Cc1ccc(NC(=O)Cc2c(O)c3ccccc3[nH]c2=O)c(C)c1,–,–,–,–,–,·
Clc1nc(Cl)c2ncn(-c3ccccc3)c2n1,76,–,–,81,–,–
COc1ccc(-c2csc(NC3OC(=O)c4c3ccc(OC)c4OC)n2)cc1OC (stereo unspecified),77,–,·,60,–,87
COc1ccc(-c2ccc([C@H]3[C@@H]4C=CCC[C@@]4(C)C(=O)N3Cc3ccccc3)c(F)c2)cc1OC,53,–,–,–,–,–
Fc1ccc(Nc2ccnc(Nc3ccc(F)cc3)n2)cc1,58,–,–,–,–,56
O=C(Nc1ccc2[nH]ccc2c1)c1ccc(F)cc1,–,–,–,–,–,·
N#CSCC(=O)c1cccc2ccccc12,55.4,–,–,–,–,53.5
COc1cccc(OCC(=O)NCC2CCCO2)c1 (stereo unspecified),–,–,–,–,–,·
Cc1cccc(C(=O)OCC(=O)NC(=O)c2ccccc2)c1O,–,–,–,–,–,·
CCC(=O)Nc1cc(ON=C(C)C)cc([N+](=O)[O-])c1,–,–,–,–,–,·
CCN(CC(=O)Nc1c(F)cccc1F)C(=O)CNC(=O)c1ccco1,–,–,–,–,–,·
Cc1ccc(F)c([C@H]2C3C=CCC(c4ccccc4)C3C(=O)N2Cc2ccccc2)c1 (stereo partly specified),63,–,–,–,–,–
Cc1nc(N2CCC(C(N)=O)CC2)c2c(-c3cccs3)csc2n1,67,–,–,–,–,68
c1cc2[nH]snc2c2nc(C3CC3)nc12,74,–,–,–,–,68
CC(=O)Nc1cccc(CNCc2cccc(NC(C)=O)c2)c1,–,–,–,–,–,·
CC(C)(C)c1ccc(C(=O)NCCN2CCOCC2)cc1,–,–,–,–,–,·
COc1ccc2cc3cc(C(=O)NCCN4CCN(c5ccccc5F)CC4)oc3nc2c1,–,–,–,–,–,·
O=C(Nc1ccc(Cl)cc1)Nc1cc([N+](=O)[O-])ccc1F,–,–,–,–,–,·
COc1ccc(NC(=O)CCS(=O)(=O)c2ccc(Cl)cc2)cc1,–,–,–,–,–,·
Nc1ncc(-c2ccccc2)c(-c2ccc(O)cc2O)n1,51.2,–,–,–,–,68.7
CC(SCc1nc2sc3c(c2c(=O)[nH]1)CCCC3)C(=O)Nc1ccccn1 (stereo unspecified),–,–,–,–,–,·
CCOc1nc(NCCc2ccc(OC)c(OC)c2)nc(N2CCN(c3ccc(OC)cc3)CC2)n1,–,–,–,–,–,·
Cn1cnc([N+](=O)[O-])c1NC(C)(C)C,–,–,–,–,–,·
COc1cc(OC)cc(C(=O)O/N=C(\N)c2ccccn2)c1,–,–,–,–,–,·
CCSC1(SCC)N=C(N)C2(C#N)C(c3ccc(OC)c(OC)c3OC)C12C#N (stereo unspecified),79,–,–,–,–,–

# Screening data deposited in PubChem BioAssay by several laboratories.
